Results taken from PubChem BioAssay (NCI).
The panel holds about 83,000 compounds, 20% with a hit somewhere; the sample as a whole holds those more often.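 Note: values are percent growth. 100 is the growth of untreated cells, values between 100 and 0 indicate rising inhibition; between -100 and 0 indicates cell death.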 Activity calls are given as the source filed them. The calls were made as follows: active = growth percent below 10; inactive = the rest.

Key:
Assay in all cases: NCI-60 one-dose screen, 48 h (100 = growth as untreated, 0 = no growth, -100 = all killed)
Settings in all cases: 10 µM unless noted
HCT-15 colon = tested on: HCT-15 colon
HT29 colon = tested on: HT29 colon
SNB-75 CNS = tested on: SNB-75 CNS
SNB-19 CNS = tested on: SNB-19 CNS
U251 CNS = tested on: U251 CNS
PC-3 prostate = tested on: PC-3 prostate
SK-MEL-5 melanoma = tested on: SK-MEL-5 melanoma
UACC-62 melanoma = tested on: UACC-62 melanoma
LOX IMVI melanoma = tested on: LOX IMVI melanoma
SK-MEL-28 melanoma = tested on: SK-MEL-28 melanoma

Measured: growth

O=C(C=P(c1ccccc1)(c1ccccc1)c1ccccc1)CCl
active: HCT-15 colon -18.2% | HT29 colon -54.2% | SNB-75 CNS 7.49% | PC-3 prostate 8.54% | SK-MEL-5 melanoma -4.76% | UACC-62 melanoma -78.3% | LOX IMVI melanoma -85.5% | SK-MEL-28 melanoma -6.08%
inactive: SNB-19 CNS 69.1% | U251 CNS 34.7%

Fc1ccc(-c2nnc(N3CCOCC3)c3ccccc23)cc1
inactive: HCT-15 colon 99.1% | HT29 colon 111% | SNB-75 CNS 101% | SNB-19 CNS 88.8% | U251 CNS 108% | PC-3 prostate 95.8% | SK-MEL-5 melanoma 96.9% | UACC-62 melanoma 96.1% | LOX IMVI melanoma 104% | SK-MEL-28 melanoma 106%

Fc1[nH]nc2ccc([C@@H]3Nc4ccc5[nH]ncc5c4[C@H]4C5CCC(C5)[C@@H]34)cc12 (stereo not given in full)
active: HT29 colon 8.7% | SNB-75 CNS -14.8%
inactive: HCT-15 colon 34.5% | SNB-19 CNS 36.6% | U251 CNS 25.8% | PC-3 prostate 27.8% | SK-MEL-5 melanoma 25.7% | UACC-62 melanoma 27.5% | LOX IMVI melanoma 48.3% | SK-MEL-28 melanoma 54.8%

COc1ccc2nc(C)cc(Nc3ccccc3O)c2c1
active: SNB-75 CNS -93.2% | U251 CNS -27.5% | LOX IMVI melanoma 2.48%
inactive: HCT-15 colon 32.8% | HT29 colon 18.9% | SNB-19 CNS 26% | PC-3 prostate 47.1% | SK-MEL-5 melanoma 72.9% | UACC-62 melanoma 56.5% | SK-MEL-28 melanoma 33.4%

CCN(CC)c1ccc(C(=N)c2ccc(N(C)C)cc2)cc1
active: HT29 colon 0.0991% | SNB-75 CNS 3.16% | U251 CNS 3.54% | PC-3 prostate 5.51% | SK-MEL-5 melanoma -80.1% | UACC-62 melanoma 5.14%
inactive: HCT-15 colon 10.9% | SNB-19 CNS 28.2% | LOX IMVI melanoma 19.1% | SK-MEL-28 melanoma 26.5%

Cc1cccc(C(=O)O)n1
inactive: HCT-15 colon 99.4% | HT29 colon 112% | SNB-75 CNS 103% | SNB-19 CNS 97.6% | U251 CNS 105% | PC-3 prostate 117% | SK-MEL-5 melanoma 98.3% | UACC-62 melanoma 101% | LOX IMVI melanoma 101% | SK-MEL-28 melanoma 123%

NC(N)=N/N=C\c1ccc(OCc2ccccc2)cc1
inactive: HCT-15 colon 35.7% | HT29 colon 16.6% | SNB-75 CNS 43.9% | SNB-19 CNS 70.9% | U251 CNS 45.7% | PC-3 prostate 70.7% | UACC-62 melanoma 78.2% | LOX IMVI melanoma 59.6% | SK-MEL-28 melanoma 87.8%
active: SK-MEL-5 melanoma -13%

COc1ccc(C2C=C(c3ccc(Cl)cc3)N=C3SC=CN32)cc1 (stereo not given)
inactive: HCT-15 colon 110% | HT29 colon 106% | SNB-75 CNS 86.7% | SNB-19 CNS 115% | U251 CNS 105% | PC-3 prostate 86.7% | SK-MEL-5 melanoma 111% | UACC-62 melanoma 116% | LOX IMVI melanoma 99.6% | SK-MEL-28 melanoma 97.6%

O=C(CN1CCN(c2ccccc2)CC1)N1CCN(c2nnc(-c3ccc(Cl)cc3)c(-c3ccc(Cl)cc3)n2)CC1
inactive: HCT-15 colon 45.4% | HT29 colon 32.3% | SNB-75 CNS 66.8% | SNB-19 CNS 82.1% | U251 CNS 60.4% | PC-3 prostate 26.6% | SK-MEL-5 melanoma 44.2% | UACC-62 melanoma 63.1% | LOX IMVI melanoma 64.6% | SK-MEL-28 melanoma 81.9%

CCCCCCCCCCCCCCCCCC1=NC(C)(C)CN1C(C)(C)CO
inactive: SNB-19 CNS 37.2%
active: HCT-15 colon 1.33% | HT29 colon -100% | SNB-75 CNS -1.88% | U251 CNS -100% | PC-3 prostate -1.05% | SK-MEL-5 melanoma -53% | UACC-62 melanoma -86.9% | LOX IMVI melanoma -100% | SK-MEL-28 melanoma -100%

Nc1nc(N)c2c(n1)NC(c1sc(Cl)nc1Cl)CC(c1ccccc1)=N2 (stereo not given)
inactive: HCT-15 colon 27.9% | HT29 colon 12.6% | SNB-75 CNS 30.1% | SNB-19 CNS 61.7% | U251 CNS 33.3% | PC-3 prostate 59.5% | SK-MEL-5 melanoma 33.5% | UACC-62 melanoma 45.7% | LOX IMVI melanoma 41.5% | SK-MEL-28 melanoma 62.3%

COc1ccc([C@@H]2[C@@H](Cl)C(=O)N2c2cc(OC)c(OC)c(OC)c2)cc1C
inactive: HCT-15 colon 15.8% | HT29 colon 11.1% | SNB-75 CNS 75.6% | SNB-19 CNS 33.6% | U251 CNS 12.9% | PC-3 prostate 28.9% | UACC-62 melanoma 35.3% | LOX IMVI melanoma 24.4% | SK-MEL-28 melanoma 70.7%
active: SK-MEL-5 melanoma -13.8%

Cc1n(Cc2ccc3ccccc3n2)cc[n+]1Cc1ccc2ccccc2n1
inactive: HCT-15 colon 100% | HT29 colon 62% | SNB-75 CNS 65.8% | SNB-19 CNS 54% | U251 CNS 58.8% | PC-3 prostate 55.8% | SK-MEL-5 melanoma 59% | UACC-62 melanoma 73% | LOX IMVI melanoma 81.9% | SK-MEL-28 melanoma 72%

C#CC[C@@H]1C[C@]2(C)[C@H]3CC=C4[C@H]5[C@@H](C)[C@H](C)CC[C@]5(C(=O)NCCCCN)CC[C@@]4(C)[C@]3(C)CC[C@H]2C(C)(C)[C@H]1OC(C)=O
inactive: HCT-15 colon 31.9% | HT29 colon 10.5% | SNB-75 CNS 81.1% | SNB-19 CNS 73.9% | U251 CNS 40.7% | PC-3 prostate 47.5% | SK-MEL-5 melanoma 94.9% | UACC-62 melanoma 106% | LOX IMVI melanoma 18.6% | SK-MEL-28 melanoma 100%

N#CC1=C(N)Oc2nc[nH]c(=O)c2C1c1cccs1 (stereo not given)
inactive: HCT-15 colon 99.8% | HT29 colon 99% | SNB-75 CNS 92.6% | SNB-19 CNS 104% | U251 CNS 96.3% | PC-3 prostate 97.9% | SK-MEL-5 melanoma 102% | UACC-62 melanoma 104% | LOX IMVI melanoma 100% | SK-MEL-28 melanoma 102%

COc1ccc(C2=Nn3c(nnc3-c3ccc(Cl)cc3N)SC2)cc1
inactive: HCT-15 colon 96.1% | HT29 colon 110% | SNB-75 CNS 85.4% | SNB-19 CNS 101% | U251 CNS 92.5% | PC-3 prostate 95.1% | SK-MEL-5 melanoma 97.8% | UACC-62 melanoma 86.6% | LOX IMVI melanoma 89.7% | SK-MEL-28 melanoma 97.8%

CCN(CC)CCNc1c(C)cc(CO)c(Cl)c1C
inactive: HCT-15 colon 106% | HT29 colon 97% | SNB-75 CNS 90.2% | SNB-19 CNS 92.8% | U251 CNS 105% | PC-3 prostate 97.9% | SK-MEL-5 melanoma 106% | UACC-62 melanoma 102% | LOX IMVI melanoma 98.8% | SK-MEL-28 melanoma 104%

COc1cccc(NC(=O)[C@H](C(C)C)n2c(=O)[nH]c3ccccc3c2=O)c1
inactive: HCT-15 colon 104% | HT29 colon 101% | SNB-75 CNS 102% | SNB-19 CNS 117% | U251 CNS 96.8% | PC-3 prostate 95.1% | SK-MEL-5 melanoma 99.2% | UACC-62 melanoma 107% | LOX IMVI melanoma 99.7% | SK-MEL-28 melanoma 114%

O=C(NCCNC(=O)c1cc(S(=O)(=O)NCCc2ccccc2)c(O)c(O)c1O)c1cc(S(=O)(=O)NCCc2ccccc2)c(O)c(O)c1O
inactive: HCT-15 colon 40.5% | HT29 colon 108% | SNB-75 CNS 63% | SNB-19 CNS 35.7% | U251 CNS 31.3% | PC-3 prostate 40.2% | SK-MEL-5 melanoma 15.6% | LOX IMVI melanoma 15% | SK-MEL-28 melanoma 54.2%
active: UACC-62 melanoma -15%

Clc1ccccc1Nc1nnc(-c2ccncc2)s1
inactive: HCT-15 colon 112% | HT29 colon 105% | SNB-75 CNS 106% | SNB-19 CNS 99.8% | U251 CNS 103% | PC-3 prostate 97.2% | SK-MEL-5 melanoma 97.7% | UACC-62 melanoma 95.3% | LOX IMVI melanoma 110% | SK-MEL-28 melanoma 100%

COc1ccc(/C=C(/C(=O)N2CCN(c3ccccc3)CC2)c2cc(OC)c(OC)c(OC)c2)cc1O
active: U251 CNS 8.04% | SK-MEL-5 melanoma -13.7%
inactive: HCT-15 colon 12.8% | HT29 colon 48.4% | SNB-75 CNS 67.8% | SNB-19 CNS 27.1% | PC-3 prostate 23.4% | UACC-62 melanoma 27.1% | LOX IMVI melanoma 14.7% | SK-MEL-28 melanoma 62.3%

CCCCCCCCCCCCCC(=S)NCCCC[C@H](NC(=O)OCc1ccccc1)C(=O)Nc1ccccc1
inactive: HCT-15 colon 32.6% | HT29 colon 45.1% | SNB-75 CNS 55.4% | SNB-19 CNS 45.8% | U251 CNS 28.7% | PC-3 prostate 25.7% | SK-MEL-5 melanoma 68.6% | UACC-62 melanoma 43.1% | LOX IMVI melanoma 42.2% | SK-MEL-28 melanoma 72.2%

CCCCN(CCCC)CCC(=O)c1ccc(OC)c2ccccc12
inactive: HCT-15 colon 99.7% | HT29 colon 98% | SNB-75 CNS 97.7% | SNB-19 CNS 87% | U251 CNS 86.7% | PC-3 prostate 84.7% | SK-MEL-5 melanoma 101% | UACC-62 melanoma 93.5% | LOX IMVI melanoma 78.9% | SK-MEL-28 melanoma 154%

CCCNC(=S)N/N=C(\C)c1ccccn1
inactive: HCT-15 colon 28.5% | HT29 colon 37.2% | SNB-75 CNS 74.2% | SNB-19 CNS 38.4% | U251 CNS 21.7% | PC-3 prostate 26.7% | SK-MEL-5 melanoma 22.4% | UACC-62 melanoma 11.1% | SK-MEL-28 melanoma 52.4%
active: LOX IMVI melanoma 9.29%

O=C(NO)c1ccc(NCc2csc3ccccc23)cc1
inactive: HCT-15 colon 39% | HT29 colon 79.2% | SNB-75 CNS 56% | SNB-19 CNS 69.5% | U251 CNS 57.4% | PC-3 prostate 52.4% | SK-MEL-5 melanoma 74.4% | UACC-62 melanoma 57.8% | LOX IMVI melanoma 71.6% | SK-MEL-28 melanoma 91.2%
